Data as given in PubChem BioAssay (EPA / NIEHS).
Inconclusive results are not listed. The source made the active and inactive calls. Rule for the calls: active = hit-call score of the fitted dose curve at least 0.9, where 1 is the maximum; inconclusive = response in the unintended direction; inactive = score below 0.9.

Legend:
[1] = target: human Serotonin, 5-Hydroxytryptamine Receptor 2A (5HT2A), HTR2A (gene 3356) (UniProt P28223); assay: NVS_GPCR_h5HT2A: NovaScreen (NVS) G Protein-Coupled Receptor Assay for human Serotonin, 5-Hydroxytryptamine Receptor 2A (5HT2A) (AID 2283249)
How it was run: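 Radioligand displacement on human cortex tissue extract, counted by filtration and scintillation 1.5 h post-dosing. Initial single-concentration screen at 25 uM in duplicate, concentration series in follow-up; DMSO as baseline.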

[2] = tested on: guinea pig Muscarinic, Peripheral (Mperiperal) Receptor, Non-selective Binding, gene 100379235; assay: NVS_GPCR_gMPeripheral_NonSelective: NovaScreen (NVS) G Protein-Coupled Receptor Assay for guinea pig Muscarinic, Peripheral (Mperiperal) Receptor, Non-selective Binding (AID 2283250)
How it was run: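 Screened in duplicate at 25 uM, hits retested in concentration series to 50 uM max, using bladder membrane radioligand displacement from guinea pig. Filtration and scintillation counting 1 h post-dose, fitted relative to DMSO.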

[3] = target: guinea pig Opioid, Kappa 1 Receptor (OpiateK), OPRK1 (gene 100135587) (UniProt P41144); assay: NVS_GPCR_gOpiateK: NovaScreen (NVS) G Protein-Coupled Receptor Assay for guinea pig Opioid, Kappa 1 Receptor (OpiateK) (AID 2283252);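 note: active means reduced radioligand binding relative to DMSO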
How it was run: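 Radioligand binding to kappa opioid receptor in guinea pig cerebellar membranes, read by filtration and scintillation at 2 h. Compounds first tested in duplicate at 25 uM, then actives in concentration series; signal loss fitted against DMSO.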

[4] = target: human Adenosine A1 Receptor (AdoRA1), ADORA1 (gene 134) (UniProt P30542); assay: NVS_GPCR_hAdoRA1: NovaScreen (NVS) G Protein-Coupled Receptor Assay for human Adenosine A1 Receptor (AdoRA1) (AID 2283254)
How it was run: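 Hum. cortical membranes + radioligand, cmpd 1 h; filtration, scintillation count. Readout = decrease vs DMSO. Primary 25 uM dup; hits → conc. series.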

[5] = target: human Serotonin, 5-Hydroxytryptamine Receptor 7 (5HT7), HTR7 (gene 3363) (UniProt P34969); assay: NVS_GPCR_h5HT7: NovaScreen (NVS) G Protein-Coupled Receptor Assay for human Serotonin, 5-Hydroxytryptamine Receptor 7 (5HT7) (AID 2283255);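 note: hits reduce specific radioligand binding relative to DMSO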
How it was run: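 Filter-bound radioactivity counted after 1 h, with loss of specific radioligand binding fitted against DMSO. Membrane protein came from CHO cells expressing human 5HT7. Chemicals were tested first at 25 uM in duplicate, then in concentration series if active.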

[6] = target: human Adrenergic, Alpha 2A Receptor (Adra2A), ADRA2A (gene 150) (UniProt P08913); assay: NVS_GPCR_hAdra2A: NovaScreen (NVS) G Protein-Coupled Receptor Assay for human Adrenergic, Alpha 2A Receptor (Adra2A) (AID 2283257)
How it was run: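 Displacement of a specific radioligand from HT29 membrane protein was counted by filter scintillation after 1 h. Compounds were screened in duplicate at 25 uM, and actives were retested in concentration series. Fitting was positive-direction against DMSO.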

[7] = target: human Adrenergic, Beta 3 Receptor (Adrb3), ADRB3 (gene 155) (UniProt P13945); assay: NVS_GPCR_hAdrb3: NovaScreen (NVS) G Protein-Coupled Receptor Assay for human Adrenergic, Beta 3 Receptor (Adrb3) (AID 2283262)
How it was run: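 A cell-free filter binding assay read by scintillation counting, with displacement of a specific radioligand measured after 1 hour. The receptor source was SK-N-MC extracts (cells pretreated with isoproterenol and 8-bromo-cAMP). Compounds were first tested at 25 uM in duplicate and then in concentration series.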

[8] = target: human Dopamine Receptor D2 (DRD2), DRD2 (gene 1813) (UniProt P14416); assay: NVS_GPCR_hDRD2s: NovaScreen (NVS) G Protein-Coupled Receptor Assay for human Dopamine Receptor D2 (DRD2) (AID 2283266)
How it was run: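 Test compound (25 uM, duplicate in the primary screen; concentration series at follow-up) competed with radioligand for human DRD2 in CHO-derived membrane protein. Filter-based scintillation counting was done 1.5 hours after dosing, with loss of signal analysed against DMSO.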

[9] = tested on: guinea pig Leukotriene B4 Receptor (LTB4), gene 100379538; assay: NVS_GPCR_gLTB4: NovaScreen (NVS) G Protein-Coupled Receptor Assay for guinea pig Leukotriene B4 Receptor (LTB4) (AID 2283247)
How it was run: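 Membranes from guinea pig spleen incubated 2 h with radioligand and compound; bound counts measured by filtration and scintillation. Screened first at 25 uM in duplicate, then actives titrated to a 50 uM top concentration relative to DMSO.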

[10] = target: human Adrenergic, Alpha 2c Receptor (Adra2C), ADRA2C (gene 152) (UniProt P18825); assay: NVS_GPCR_hAdra2C: NovaScreen (NVS) G Protein-Coupled Receptor Assay for human Adrenergic, Alpha 2c Receptor (Adra2C) (AID 2283259)
How it was run: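 Screened first in duplicate at 25 uM, with actives then run as concentration series. Membranes from Sf9 cells were exposed for 1 h, and displacement of radioligand was counted after filtration, using DMSO as baseline.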

[11] = target: human Serotonin, 5-Hydroxytryptamine Receptor 6 (5HT6), HTR6 (gene 3362) (UniProt P50406); assay: NVS_GPCR_h5HT6: NovaScreen (NVS) G Protein-Coupled Receptor Assay for human Serotonin, 5-Hydroxytryptamine Receptor 6 (5HT6) (AID 2283253)
How it was run: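 Filter scintillation counting of radioligand displacement from HEK293-expressed 5HT6, 1 hour post-dose, with loss of signal relative to DMSO. Single 25 uM duplicates first, with concentration series for confirmation.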

[12] = target: human Adenosine A2a Receptor (AdoRA2a), ADORA2A (gene 135) (UniProt P29274); assay: NVS_GPCR_hAdoRA2a: NovaScreen (NVS) G Protein-Coupled Receptor Assay for human Adenosine A2a Receptor (AdoRA2a) (AID 2283256)
How it was run: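 HEK293-derived receptor preparation, radioligand displacement, 1.5 h, filtration + scintillation read. Loss of bound signal scored vs DMSO. Single-point 25 uM in duplicate first, then concentration-response for actives.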

[13] = target: human Adrenergic, Beta 1 Receptor (Adrb1), ADRB1 (gene 153) (UniProt P08588); assay: NVS_GPCR_hAdrb1: NovaScreen (NVS) G Protein-Coupled Receptor Assay for human Adrenergic, Beta 1 Receptor (Adrb1) (AID 2283258)
How it was run: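 Membranes/protein extracted from human neuroepithelioma cells, radioligand competition binding read by filtration and scintillation 2 h post-dose. Single 25 uM duplicate screen, then concentration-response follow-up; DMSO as negative control.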

[14] = target: Beta-2 adrenergic receptor (Homo sapiens) (UniProt P07550); assay: NVS_GPCR_hAdrb2: NovaScreen (NVS) G Protein-Coupled Receptor Assay for human Adrenergic, Beta 2 Receptor (Adrb2) (AID 2283261)
How it was run: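 Compounds screened in duplicate at 25 uM, then actives in concentration series. Human beta-2 receptor from CHO material, cell-free; radioligand displacement after 1 h measured by filtration and scintillation against DMSO baseline.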

[15] = target: human Dopamine Receptor D4.4 (DRD4.4), DRD4 (gene 1815) (UniProt P21917); assay: NVS_GPCR_hDRD4.4: NovaScreen (NVS) G Protein-Coupled Receptor Assay for human Dopamine Receptor D4.4 (DRD4.4) (AID 2283264)
How it was run: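 Filter-binding assay with a tritiated or iodinated ligand, cell-free receptor prepared from CHO, 1 hour. Loss of bound radioactivity versus DMSO; single 25 uM duplicate screen, then concentration-response for actives.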

Measured: AC50

Sequence of human Adenosine A1 Receptor (AdoRA1), ADORA1 (gene 134) (P30542 whole entry, looked up): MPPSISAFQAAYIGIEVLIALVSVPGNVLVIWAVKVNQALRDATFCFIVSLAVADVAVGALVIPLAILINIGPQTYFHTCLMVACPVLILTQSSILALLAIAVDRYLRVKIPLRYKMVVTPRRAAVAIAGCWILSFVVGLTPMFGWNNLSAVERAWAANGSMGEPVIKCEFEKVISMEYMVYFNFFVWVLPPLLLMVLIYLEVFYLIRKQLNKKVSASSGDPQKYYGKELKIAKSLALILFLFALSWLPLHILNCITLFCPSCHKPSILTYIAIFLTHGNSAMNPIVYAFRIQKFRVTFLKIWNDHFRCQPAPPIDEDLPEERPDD
Sequence of human Serotonin, 5-Hydroxytryptamine Receptor 7 (5HT7), HTR7 (gene 3363) (P34969 whole entry, looked up): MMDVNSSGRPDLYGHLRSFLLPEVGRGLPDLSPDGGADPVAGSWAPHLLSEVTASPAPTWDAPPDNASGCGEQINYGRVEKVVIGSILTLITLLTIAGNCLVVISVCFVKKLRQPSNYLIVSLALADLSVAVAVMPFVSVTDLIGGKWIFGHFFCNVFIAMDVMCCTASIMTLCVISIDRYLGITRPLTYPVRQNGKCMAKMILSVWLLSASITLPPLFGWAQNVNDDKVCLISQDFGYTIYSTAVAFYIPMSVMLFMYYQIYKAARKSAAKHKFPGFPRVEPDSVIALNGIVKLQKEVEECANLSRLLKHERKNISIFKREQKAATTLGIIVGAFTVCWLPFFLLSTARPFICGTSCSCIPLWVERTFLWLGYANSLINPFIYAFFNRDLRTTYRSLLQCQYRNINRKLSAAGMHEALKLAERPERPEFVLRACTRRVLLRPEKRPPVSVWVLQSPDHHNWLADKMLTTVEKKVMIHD
Sequence of human Adrenergic, Alpha 2A Receptor (Adra2A), ADRA2A (gene 150) (P08913 whole entry, looked up): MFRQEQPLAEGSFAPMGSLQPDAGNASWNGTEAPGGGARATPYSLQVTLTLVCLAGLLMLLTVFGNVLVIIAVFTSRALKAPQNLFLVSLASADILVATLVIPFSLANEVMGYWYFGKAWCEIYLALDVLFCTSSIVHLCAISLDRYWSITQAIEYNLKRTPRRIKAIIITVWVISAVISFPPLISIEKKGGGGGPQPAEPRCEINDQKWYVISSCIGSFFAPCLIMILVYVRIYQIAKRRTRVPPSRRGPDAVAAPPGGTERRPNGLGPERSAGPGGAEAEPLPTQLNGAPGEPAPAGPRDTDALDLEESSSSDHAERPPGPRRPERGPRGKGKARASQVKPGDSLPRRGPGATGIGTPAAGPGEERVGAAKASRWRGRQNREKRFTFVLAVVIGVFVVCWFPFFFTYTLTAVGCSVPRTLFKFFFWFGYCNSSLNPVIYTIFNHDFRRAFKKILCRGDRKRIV
Sequence of human Dopamine Receptor D2 (DRD2), DRD2 (gene 1813) (P14416 whole entry, looked up): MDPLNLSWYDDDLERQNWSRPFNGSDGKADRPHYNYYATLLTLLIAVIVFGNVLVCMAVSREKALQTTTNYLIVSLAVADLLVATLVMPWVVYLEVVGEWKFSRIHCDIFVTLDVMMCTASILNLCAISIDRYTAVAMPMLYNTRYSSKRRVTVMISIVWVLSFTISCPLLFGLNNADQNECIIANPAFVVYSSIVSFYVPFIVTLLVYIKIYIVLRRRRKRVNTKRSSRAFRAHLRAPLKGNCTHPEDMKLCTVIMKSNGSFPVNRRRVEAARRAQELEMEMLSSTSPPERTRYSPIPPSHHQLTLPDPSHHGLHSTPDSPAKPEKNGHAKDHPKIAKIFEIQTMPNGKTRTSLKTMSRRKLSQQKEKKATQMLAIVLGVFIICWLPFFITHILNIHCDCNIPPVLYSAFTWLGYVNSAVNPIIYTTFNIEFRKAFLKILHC
Sequence of human Serotonin, 5-Hydroxytryptamine Receptor 2A (5HT2A), HTR2A (gene 3356) (P28223 whole entry, looked up): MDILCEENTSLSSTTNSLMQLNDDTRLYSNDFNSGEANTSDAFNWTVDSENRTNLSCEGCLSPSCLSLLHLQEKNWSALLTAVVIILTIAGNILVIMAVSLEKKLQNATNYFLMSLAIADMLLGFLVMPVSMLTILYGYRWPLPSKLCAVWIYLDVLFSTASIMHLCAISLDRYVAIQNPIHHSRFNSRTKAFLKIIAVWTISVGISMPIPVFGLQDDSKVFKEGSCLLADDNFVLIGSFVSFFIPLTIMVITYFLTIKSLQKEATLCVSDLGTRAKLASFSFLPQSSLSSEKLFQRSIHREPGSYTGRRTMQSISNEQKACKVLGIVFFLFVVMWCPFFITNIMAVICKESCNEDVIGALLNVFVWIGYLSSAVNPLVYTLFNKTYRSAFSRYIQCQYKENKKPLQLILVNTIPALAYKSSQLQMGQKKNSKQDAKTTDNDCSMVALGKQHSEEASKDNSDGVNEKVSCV
Sequence of guinea pig Opioid, Kappa 1 Receptor (OpiateK), OPRK1 (gene 100135587) (P41144 whole entry, looked up): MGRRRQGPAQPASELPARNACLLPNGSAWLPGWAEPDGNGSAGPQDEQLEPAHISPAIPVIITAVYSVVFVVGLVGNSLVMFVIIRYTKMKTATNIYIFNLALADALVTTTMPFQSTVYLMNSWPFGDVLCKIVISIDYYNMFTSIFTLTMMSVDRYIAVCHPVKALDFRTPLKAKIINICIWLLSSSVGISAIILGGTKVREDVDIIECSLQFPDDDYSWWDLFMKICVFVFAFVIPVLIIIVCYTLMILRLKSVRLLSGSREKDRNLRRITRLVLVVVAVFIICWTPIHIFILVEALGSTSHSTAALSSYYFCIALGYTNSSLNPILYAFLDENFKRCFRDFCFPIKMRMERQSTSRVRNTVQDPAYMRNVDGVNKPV
Sequence of human Adrenergic, Alpha 2c Receptor (Adra2C), ADRA2C (gene 152) (P18825 whole entry, looked up): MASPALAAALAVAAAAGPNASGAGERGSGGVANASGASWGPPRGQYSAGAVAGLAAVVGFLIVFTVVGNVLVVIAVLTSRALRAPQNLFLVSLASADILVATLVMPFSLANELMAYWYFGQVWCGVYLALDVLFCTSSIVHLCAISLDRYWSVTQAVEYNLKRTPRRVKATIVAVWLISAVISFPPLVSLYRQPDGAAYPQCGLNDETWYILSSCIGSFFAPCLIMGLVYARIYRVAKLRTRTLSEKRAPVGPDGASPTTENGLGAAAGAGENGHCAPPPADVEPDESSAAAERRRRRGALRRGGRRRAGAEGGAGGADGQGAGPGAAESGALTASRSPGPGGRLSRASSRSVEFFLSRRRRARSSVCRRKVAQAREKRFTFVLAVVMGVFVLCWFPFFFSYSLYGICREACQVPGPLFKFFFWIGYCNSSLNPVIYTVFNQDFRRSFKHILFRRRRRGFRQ
Sequence of human Adrenergic, Beta 3 Receptor (Adrb3), ADRB3 (gene 155) (P13945 whole entry, looked up): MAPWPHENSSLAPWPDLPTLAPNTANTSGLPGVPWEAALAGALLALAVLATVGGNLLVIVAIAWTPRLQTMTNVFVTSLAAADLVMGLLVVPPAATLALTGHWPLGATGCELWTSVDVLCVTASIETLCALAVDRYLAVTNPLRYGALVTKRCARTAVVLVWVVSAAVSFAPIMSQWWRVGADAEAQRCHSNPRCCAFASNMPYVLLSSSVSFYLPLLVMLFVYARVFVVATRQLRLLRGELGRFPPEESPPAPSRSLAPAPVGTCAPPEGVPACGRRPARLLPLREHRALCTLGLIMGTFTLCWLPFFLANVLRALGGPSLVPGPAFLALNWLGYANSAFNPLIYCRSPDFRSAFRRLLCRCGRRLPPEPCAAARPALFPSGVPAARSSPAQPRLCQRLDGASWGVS
Sequence of human Serotonin, 5-Hydroxytryptamine Receptor 6 (5HT6), HTR6 (gene 3362) (P50406 whole entry, looked up): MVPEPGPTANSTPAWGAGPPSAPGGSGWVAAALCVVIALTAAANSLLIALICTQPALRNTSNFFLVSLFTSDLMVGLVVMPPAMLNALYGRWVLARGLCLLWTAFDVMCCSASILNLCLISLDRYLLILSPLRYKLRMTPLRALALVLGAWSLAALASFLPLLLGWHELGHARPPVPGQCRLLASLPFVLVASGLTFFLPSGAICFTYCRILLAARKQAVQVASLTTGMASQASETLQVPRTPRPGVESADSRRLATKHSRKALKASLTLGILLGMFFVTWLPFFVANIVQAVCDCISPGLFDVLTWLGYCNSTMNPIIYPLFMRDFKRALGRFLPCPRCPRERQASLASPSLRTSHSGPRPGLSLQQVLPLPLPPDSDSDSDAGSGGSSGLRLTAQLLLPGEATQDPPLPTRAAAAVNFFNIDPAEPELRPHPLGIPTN
Sequence of human Dopamine Receptor D4.4 (DRD4.4), DRD4 (gene 1815) (P21917 whole entry, looked up): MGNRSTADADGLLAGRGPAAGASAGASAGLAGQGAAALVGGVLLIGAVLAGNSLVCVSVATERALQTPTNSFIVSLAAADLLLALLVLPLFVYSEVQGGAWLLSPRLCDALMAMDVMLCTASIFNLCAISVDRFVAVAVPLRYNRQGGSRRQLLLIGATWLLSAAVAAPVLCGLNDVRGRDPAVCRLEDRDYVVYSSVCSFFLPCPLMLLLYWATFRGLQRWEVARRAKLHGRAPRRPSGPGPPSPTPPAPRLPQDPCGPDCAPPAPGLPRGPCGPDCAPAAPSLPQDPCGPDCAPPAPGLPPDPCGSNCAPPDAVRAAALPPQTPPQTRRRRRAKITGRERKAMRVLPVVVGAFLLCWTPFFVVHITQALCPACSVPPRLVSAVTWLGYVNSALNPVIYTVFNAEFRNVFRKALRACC
Sequence of Beta-2 adrenergic receptor (Homo sapiens) (P07550 whole entry, looked up): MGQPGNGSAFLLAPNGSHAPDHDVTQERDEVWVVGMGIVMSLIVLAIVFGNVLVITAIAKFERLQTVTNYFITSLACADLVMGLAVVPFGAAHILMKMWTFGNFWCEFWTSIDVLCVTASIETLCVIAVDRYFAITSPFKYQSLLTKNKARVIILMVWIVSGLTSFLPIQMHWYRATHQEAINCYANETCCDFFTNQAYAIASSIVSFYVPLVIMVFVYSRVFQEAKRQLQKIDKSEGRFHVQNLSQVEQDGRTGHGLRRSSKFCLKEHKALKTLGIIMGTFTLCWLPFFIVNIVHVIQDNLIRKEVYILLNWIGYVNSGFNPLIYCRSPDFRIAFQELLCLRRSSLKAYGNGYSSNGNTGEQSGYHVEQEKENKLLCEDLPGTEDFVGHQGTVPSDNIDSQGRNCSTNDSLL

CC[C@H]1CC[C@H](NCc2cc3c(cc2OC)[C@H]2C[C@H]2C(=O)N3C)[C@H](c2ccccc2)N1
active: [1] 9.49 µM | [2] 1.05 µM | [3] 2.02 µM | [4] 13.6 µM | [5] 20.4 µM | [6] 4.96 µM

CCn1nc(Cc2ccccc2)cc1C1CCN(C[C@H]2C[C@H](N(C)[C@@H](C(=O)O)C(C)C)C[C@@H]2c2cccc(F)c2)CC1
inactive: [7] | [8]
active: [3] 8.5 µM

CC1(C)C(=O)N(Br)C(=O)N1Br
active: [1] 25 µM

O=C(O)c1cccc(Oc2ccccc2)c1
inactive: [9]

CNS(=O)(=O)c1cc(C(=O)N2CCC(CCN3C4CCC3CC(n3c(C)nc5ccccc53)C4)(c3cccc(F)c3)CC2)c(Cl)cc1F (centres undefined)
active: [1] 1.52 µM | [2] 5.36 µM | [3] 0.935 µM | [5] 4.35 µM | [8] 8.72 µM

COCCOc1cc2cc(C(=O)NC3CCN(C(C)C)CC3)n(CC(=O)Nc3ccc(Cl)cn3)c2cn1
inactive: [2] | [3] | [4]
active: [6] 9.81 µM | [10] 6.54 µM

CCOC(=O)c1ccc(C2CCC(NC[C@H](O)COc3ccc(O)c(NS(C)(=O)=O)c3)CC2)cc1 (some centres undefined)
inactive: [4]
active: [1] 23.4 µM | [2] 23.4 µM | [11] 13 µM | [5] 6.12 µM | [12] 12.1 µM | [6] 31.1 µM | [13] 1.84 µM | [10] 7.95 µM | [14] 0.24 µM | [7] 7.77 µM | [15] 11.3 µM | [8] 0.0174 µM
